Experimental data as given in PubChem BioAssay (Tox21).
Records with an inconclusive call do not appear. Entries that show only a call come without a potency. Calls of active or inactive are those of the source. Unless noted, calls come from the whole dose curve; as a rule, active = well fitted curve in the direction sought with a large enough effect in the repeat runs; inconclusive = weak or mixed curves; inactive = no such curve, though single readings can be large; an effect the other way counts as inactive or inconclusive.

Assays:
[1] = qHTS assay to identify small molecule antagonists of the glucocorticoid receptor (GR) signaling pathway - cell viability counter screen (AID 720693); note: nearly all actives have a fitted effect of over 55% in size; note: potency is the fitted concentration of half-maximal effect
[2] = qHTS assay for identifying genotoxic compounds that show differential cytotoxicity against isogenic chicken DT40 cell lines with known DNA damage response pathways - wild type cell line (AID 743012); note: nearly all actives have a fitted effect of over 60% in size; note: potency is the fitted concentration of half-maximal effect
Procedure, shortened: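 Wild-type DT40 cells (300/well) exposed to compounds for 40 hours at 37 C/5% CO2. Viability read by CellTiter-Glo luminescence after 30 min at room temperature.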

[3] = qHTS assay for identifying genotoxic compounds that show differential cytotoxicity against isogenic chicken DT40 cell lines with known DNA damage response pathways - Rev3 mutant cell line (AID 743014); note: nearly all actives have a fitted effect of over 55% in size; note: potency is the fitted concentration of half-maximal effect
[4] = qHTS assay for identifying genotoxic compounds that show differential cytotoxicity against isogenic chicken DT40 cell lines with known DNA damage response pathways - Rad54/Ku70 mutant cell line (AID 743015); note: nearly all actives have a fitted effect of over 60% in size; note: potency is the fitted concentration of half-maximal effect
[5] = qHTS assay to identify small molecule antagonists of the androgen receptor (AR) signaling pathway - cell viability counter screen (AID 743033; note: nearly all actives have a fitted effect of over 45% in size)
[6] = qHTS assay to identify small molecule antagonists of the thyroid receptor (TR) signaling pathway (AID 743065); note: nearly all actives have a fitted effect of over 55% in size; note: potency is the fitted concentration of half-maximal effect
Procedure, shortened: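 Antagonism measured as loss of luciferase signal in GH3 cells stably carrying a TRE-luciferase reporter, co-treated with compound and T3 (1 nM final) for 23.5 h at 37 C. Viability was read in the same well by CellTiter-Fluor.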

[7] = system: thyroid hormone receptor (rat, GH3 cells); experiment: qHTS assay to identify small molecule agonists of the thyroid receptor (TR) signaling pathway (AID 743066; calls by dose curve)
[8] = qHTS assay to identify small molecule antagonists of the estrogen receptor alpha (ER-alpha) signaling pathway - cell viability counter screen (AID 743074; calls by dose curve;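 note: HEK293 cells carrying ER-alpha-UAS-bla reporter stimulated with 17beta-estradiol; nearly all actives have a fitted effect of over 45% in size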; note: potency is the fitted concentration of half-maximal effect)
[9] = biological target: Estrogen receptor (Homo sapiens) (UniProt P03372); experiment: qHTS assay to identify small molecule agonists of the estrogen receptor alpha (ER-alpha) signaling pathway (AID 743075; calls by dose curve;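 note: HEK293 GripTite cells with ER-alpha and UAS-driven beta-lactamase reporter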)
[10] = biological target: Estrogen receptor (Homo sapiens) (UniProt P03372); experiment: qHTS assay to identify small molecule agonists of the estrogen receptor alpha (ER-alpha) signaling pathway using the BG1 cell line (AID 743079); note: nearly all actives have a fitted effect of over 20% in size
[11] = qHTS assay to identify small molecule antagonists of the estrogen receptor alpha (ER-alpha) signaling pathway using the BG1 cell line (AID 743080; calls by dose curve;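 note: BG1 cells stimulated with 17beta-estradiol alongside compound; series mostly up to about 70 µM; nearly all actives have a fitted effect of over 25% in size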)
Procedure, shortened: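 Endogenous full-length ER-alpha in BG1-Luc-4E2 cells drives a stably integrated 4×ERE luciferase gene; compounds were tested against 17beta-estradiol over 21.5 h, with luminescence and multiplexed viability fluorescence recorded.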

[12] = qHTS assay to identify small molecule antagonists of the estrogen receptor alpha (ER-alpha) signaling pathway using the BG1 cell line - cell viability counter screen (AID 743081);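 note: compound given together with 17beta-estradiol as the ER stimulus; nearly all actives have a fitted effect of over 45% in size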; note: potency is the fitted concentration of half-maximal effect
Aromatase (Homo sapiens) = Aromatase (Homo sapiens) (UniProt P11511); experiment: qHTS assay to identify aromatase inhibitors (AID 743083); note: nearly all actives have a fitted effect of over 55% in size; note: potency is the fitted concentration of half-maximal effect
[13] = qHTS assay to identify aromatase inhibitors - cell viability counter screen (AID 743084); note: potency is the fitted concentration of half-maximal effect
[14] = qHTS assay to identify small molecule antagonists of the androgen receptor (AR) signaling pathway using the MDA cell line - cell viability counter screen (AID 743041; note: nearly all actives have a fitted effect of over 45% in size; note: potency is the fitted concentration of half-maximal effect)
Procedure, shortened: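 Cells were plated at 3,000 per well and left 5 h. Compounds in DMSO were then pinned in, followed by R1881. After 16 h at 37C, CellTiter-Fluor fluorescence gave viability.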

[15] = qHTS assay to identify small molecule antagonists of the thyroid receptor (TR) signaling pathway - cell viability counter screen (AID 743064); note: nearly all actives have a fitted effect of over 50% in size; note: potency is the fitted concentration of half-maximal effect
Procedure, shortened: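 Viability of T3-stimulated (1 nM final) GH3.TRE-Luc cells is measured by CellTiter-Fluor fluorescence after 23.5 h compound exposure at 37 °C plus 30 min reagent incubation.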

[16] = biological target: Androgen receptor (Homo sapiens) (UniProt P10275); experiment: qHTS assay to identify small molecule agonists of the androgen receptor (AR) signaling pathway (AID 743036; active = well fitted activation curve with a large enough effect in the signal ratio in the repeat runs, with a control signal flat, not every such curve was filed as active; the % refers to the signal ratio)
Procedure, shortened: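 Screening used 2,000 AR-bla HEK293 cells per well, treated 16 h at 37C with test compounds in DMSO alongside positive and DMSO-only controls; beta-lactamase activity was then read by LiveBLAzer B/G FRET fluorescence after 2 h at room temperature.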

[17] = biological target: Androgen receptor (Homo sapiens) (UniProt P10275); experiment: qHTS assay to identify small molecule agonists of the androgen receptor (AR) signaling pathway using the MDA cell line (AID 743040; note: nearly all actives have a fitted effect of over 20% in size)
Procedure, shortened: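 Cells plated, 5 h at 37C/0% CO2; compound or DMSO pinned; 16 h at 37C; ONE-Glo added; luminescence measured after 30 min at room temperature. Reporter line: MDA-kb2 with MMTV-luciferase responsive to AR and GR.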

[18] = biological target: Androgen receptor (Homo sapiens) (UniProt P10275); experiment: qHTS assay to identify small molecule antagonists of the androgen receptor (AR) signaling pathway using the MDA cell line (AID 743042; note: nearly all actives have a fitted effect of over 55% in size)
Procedure, shortened: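 Antagonist mode: compounds plus R1881 agonist added to MDA-kb2 AR-luc cells, incubated 16 h at 37C. Luciferase reporter luminescence quantified, with multiplexed CellTiter-Fluor readout for cell viability.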

[19] = biological target: Estrogen receptor (Homo sapiens) (UniProt P03372); experiment: qHTS assay to identify small molecule antagonists of the estrogen receptor alpha (ER-alpha) signaling pathway (AID 743069; active = well fitted curve in the direction sought with a large enough effect in the signal ratio in the repeat runs, not every such curve was filed as active; the % refers to the signal ratio)
Procedure, shortened: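 ER-alpha-UAS-bla GripTite HEK293 line; 2% charcoal-stripped FBS overnight; plated, 4 hr 37C/5% CO2; cpd in DMSO + 17beta-estradiol, 18 hr 37C; LiveBLAzer B/G FRET substrate 2 hr RT; fluorescence intensity.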

Estrogen receptor (Homo sapiens), sequence (P03372 whole entry, looked up): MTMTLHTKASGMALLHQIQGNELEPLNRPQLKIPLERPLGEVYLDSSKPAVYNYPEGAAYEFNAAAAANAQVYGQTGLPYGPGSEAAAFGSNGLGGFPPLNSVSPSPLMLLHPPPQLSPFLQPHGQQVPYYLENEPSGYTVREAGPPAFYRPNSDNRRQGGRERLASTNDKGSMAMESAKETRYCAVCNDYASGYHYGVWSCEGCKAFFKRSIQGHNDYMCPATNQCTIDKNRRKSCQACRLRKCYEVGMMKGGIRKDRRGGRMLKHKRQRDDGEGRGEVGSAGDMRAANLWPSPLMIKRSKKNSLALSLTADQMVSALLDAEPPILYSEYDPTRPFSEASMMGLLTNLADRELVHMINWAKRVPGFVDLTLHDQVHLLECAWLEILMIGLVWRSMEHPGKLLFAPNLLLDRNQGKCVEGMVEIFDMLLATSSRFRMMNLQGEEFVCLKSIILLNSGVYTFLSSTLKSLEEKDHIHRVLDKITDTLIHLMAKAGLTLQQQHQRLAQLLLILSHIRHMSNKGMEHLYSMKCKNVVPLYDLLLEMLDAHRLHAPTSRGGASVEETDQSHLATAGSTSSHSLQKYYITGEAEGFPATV
Androgen receptor (Homo sapiens), sequence (P10275 whole entry, looked up): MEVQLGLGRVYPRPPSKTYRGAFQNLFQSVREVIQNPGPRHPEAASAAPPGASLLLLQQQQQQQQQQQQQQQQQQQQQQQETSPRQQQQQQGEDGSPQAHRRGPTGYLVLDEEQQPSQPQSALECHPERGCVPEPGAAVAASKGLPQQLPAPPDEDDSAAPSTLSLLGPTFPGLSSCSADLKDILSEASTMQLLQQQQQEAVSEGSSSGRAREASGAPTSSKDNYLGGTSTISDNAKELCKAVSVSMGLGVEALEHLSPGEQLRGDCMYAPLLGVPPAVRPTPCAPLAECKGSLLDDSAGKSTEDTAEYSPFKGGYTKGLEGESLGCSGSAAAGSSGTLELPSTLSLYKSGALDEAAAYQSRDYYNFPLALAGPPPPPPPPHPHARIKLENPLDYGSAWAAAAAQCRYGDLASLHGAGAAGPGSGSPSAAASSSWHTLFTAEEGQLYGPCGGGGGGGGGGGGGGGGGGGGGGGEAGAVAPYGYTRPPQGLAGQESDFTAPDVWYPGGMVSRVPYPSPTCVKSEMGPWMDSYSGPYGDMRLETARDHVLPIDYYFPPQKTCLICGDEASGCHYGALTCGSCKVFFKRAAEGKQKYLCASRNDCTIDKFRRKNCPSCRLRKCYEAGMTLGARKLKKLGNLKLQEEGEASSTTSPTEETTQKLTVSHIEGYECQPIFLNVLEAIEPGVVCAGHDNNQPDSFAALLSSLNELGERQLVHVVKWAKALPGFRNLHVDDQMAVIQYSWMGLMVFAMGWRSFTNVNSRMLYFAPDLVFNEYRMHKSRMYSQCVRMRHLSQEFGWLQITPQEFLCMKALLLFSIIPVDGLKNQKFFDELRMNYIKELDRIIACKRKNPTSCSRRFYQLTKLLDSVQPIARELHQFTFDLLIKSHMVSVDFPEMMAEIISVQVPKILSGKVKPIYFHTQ
Aromatase (Homo sapiens), sequence (P11511 whole entry, looked up): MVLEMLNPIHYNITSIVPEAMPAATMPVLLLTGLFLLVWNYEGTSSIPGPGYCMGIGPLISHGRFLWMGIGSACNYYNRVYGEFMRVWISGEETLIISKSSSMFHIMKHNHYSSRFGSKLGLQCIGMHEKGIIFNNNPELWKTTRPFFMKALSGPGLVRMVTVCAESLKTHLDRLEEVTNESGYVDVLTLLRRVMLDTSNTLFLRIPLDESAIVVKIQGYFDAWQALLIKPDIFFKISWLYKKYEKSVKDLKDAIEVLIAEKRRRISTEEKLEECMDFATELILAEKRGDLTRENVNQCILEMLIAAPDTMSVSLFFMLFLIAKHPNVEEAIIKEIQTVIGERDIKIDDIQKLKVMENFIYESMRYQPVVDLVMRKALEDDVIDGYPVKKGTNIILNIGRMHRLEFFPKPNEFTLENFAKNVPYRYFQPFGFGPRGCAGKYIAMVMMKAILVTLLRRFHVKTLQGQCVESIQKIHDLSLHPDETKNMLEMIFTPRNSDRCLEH

SMILES	Potency [1]	Potency [2]	Potency [3]	Potency [4]	Potency [5]	Potency [6]	Potency [7]	Potency [8]	Potency [9]	Potency [10]	Potency [11]	Potency [12]	Potency (Aromatase (Homo sapiens))	Potency [13]	Potency [14]	Potency [15]	outcome [16]	Potency [17]	Potency [18]	Potency [19]
CC(C)CC(O)CC(C)C	inactive	inactive	inactive	inactive	inactive	inactive	inactive	inactive	inactive	inactive	inactive	inactive	inactive	inactive	–	–	–	–	–	–
COc1ccc(-n2nc(C(F)F)cc2-c2ccc(S(C)=O)cc2)cc1 (stereo unspecified)	inactive	61.1 µM (active)	30.6 µM (active)	54.5 µM (active)	inactive	–	inactive	inactive	inactive	inactive	–	inactive	inactive	–	inactive	inactive	–	–	–	–
CCC1CCC(CCC(=O)O)C1 (stereo unspecified)	inactive	inactive	inactive	inactive	inactive	inactive	inactive	inactive	–	–	–	inactive	inactive	inactive	–	inactive	–	–	–	–
CC(CCc1ccc(O)cc1)NCCc1ccc(O)c(O)c1 (stereo unspecified)	inactive	13.3 µM (active)	26.6 µM (active)	23.7 µM (active)	inactive	inactive	–	inactive	inactive	inactive	inactive	inactive	–	–	–	inactive	–	–	–	–
CCN(CC)c1ccc(C(=C2C=CC(=[N+](CC)CC)C=C2)c2ccc(S(=O)(=O)O)cc2S(=O)(=O)[O-])cc1	21.9 µM (active)	24.3 µM (active)	inactive	inactive	–	19.3 µM (active)	inactive	24.5 µM (active)	–	–	–	30.6 µM (active)	9.69 µM (active)	19.3 µM (active)	inactive	inactive	inactive	inactive	inactive	–
CCOC(=O)C(C)O (stereo unspecified)	inactive	inactive	inactive	inactive	inactive	–	–	inactive	inactive	inactive	inactive	–	inactive	inactive	inactive	inactive	–	–	–	inactive
O=S(=O)(O)CO	inactive	inactive	inactive	inactive	inactive	inactive	inactive	inactive	–	–	–	inactive	inactive	inactive	inactive	–	–	–	–	–
Nc1ccn([C@H]2CS[C@@H](CO)O2)c(=O)n1	inactive	inactive	inactive	inactive	inactive	–	–	inactive	–	–	–	inactive	inactive	inactive	inactive	–	–	–	–	–
CSCC[C@H](NC(=O)[C@H](Cc1c[nH]c2ccccc12)NC(=O)CCNC(=O)OC(C)(C)C)C(=O)N[C@@H](CC(=O)O)C(=O)N[C@@H](Cc1ccccc1)C(N)=O	inactive	inactive	inactive	inactive	inactive	–	–	inactive	inactive	inactive	inactive	–	inactive	inactive	inactive	–	–	–	–	inactive
CC1C(C)(C)C2=C(C(=O)CCC2)C1(C)C (stereo unspecified)	inactive	inactive	inactive	inactive	inactive	inactive	inactive	inactive	inactive	inactive	inactive	inactive	inactive	inactive	inactive	–	–	–	–	inactive
NC(=O)c1ccccc1[N+](=O)[O-]	inactive	inactive	inactive	inactive	inactive	inactive	inactive	inactive	inactive	inactive	inactive	inactive	inactive	inactive	inactive	–	–	–	–	inactive
O=C(O)CN1C(=O)c2cccc3cccc(c23)C1=O	inactive	inactive	inactive	inactive	inactive	inactive	inactive	inactive	–	–	–	inactive	inactive	inactive	inactive	–	–	–	–	–
COC(CC(C)CCCC(C)(C)O)OC (stereo unspecified)	inactive	inactive	inactive	inactive	inactive	inactive	inactive	inactive	–	–	–	inactive	inactive	inactive	inactive	–	–	–	–	–
CC(C)(C(=O)c1cccnc1)c1cccnc1	inactive	inactive	inactive	inactive	inactive	–	–	inactive	inactive	inactive	inactive	inactive	inactive	inactive	inactive	inactive	–	–	–	–
CC(C)c1ccc(C#N)cc1	inactive	inactive	inactive	inactive	inactive	inactive	inactive	inactive	inactive	inactive	inactive	inactive	inactive	inactive	inactive	–	–	–	–	–
CCNc1nc(N)nc(Cl)n1	inactive	inactive	inactive	inactive	inactive	inactive	–	inactive	–	–	–	inactive	–	–	inactive	–	–	–	–	–
CN=C(N)NC(=O)Nc1c(C)cccc1C	inactive	inactive	inactive	inactive	inactive	–	–	inactive	inactive	inactive	inactive	–	inactive	inactive	inactive	–	–	–	–	–
CC(C)N(C)C	inactive	inactive	inactive	inactive	–	inactive	inactive	inactive	inactive	inactive	inactive	inactive	inactive	inactive	inactive	inactive	–	–	–	–
O=C(O)CNC(=O)c1ccccc1I	inactive	inactive	inactive	inactive	–	inactive	inactive	inactive	inactive	inactive	inactive	inactive	inactive	inactive	inactive	inactive	–	–	–	inactive
CN(C)CC/C=C1\c2ccccc2Sc2ccc(Cl)cc21	inactive	3.76 µM (active)	16.8 µM (active)	10.6 µM (active)	–	11.9 µM (active)	inactive	inactive	inactive	inactive	inactive	inactive	–	–	27.8 µM (active)	11.9 µM (active)	–	inactive	–	–
CCCCCCCCCCCCCCCCCC(=O)OCC(CC)CCCC (stereo unspecified)	inactive	inactive	inactive	inactive	–	inactive	inactive	–	–	–	–	inactive	inactive	–	inactive	inactive	–	–	–	–
CC1=C2[C@@H]([C@H](C)CC[C@H]2/C=C(\C)C(=O)O)[C@H](O)C1	inactive	inactive	inactive	inactive	–	inactive	inactive	inactive	inactive	inactive	inactive	inactive	inactive	inactive	inactive	inactive	–	–	–	–
Nc1ccc(F)cc1	inactive	inactive	inactive	inactive	–	inactive	inactive	–	inactive	inactive	inactive	inactive	inactive	inactive	inactive	inactive	inactive	inactive	inactive	–
O=C1OC[C@H](Cc2cccc(O)c2)[C@H]1Cc1cccc(O)c1	inactive	inactive	inactive	inactive	–	inactive	inactive	inactive	–	–	–	inactive	inactive	inactive	inactive	inactive	–	–	–	–
CCCCC[C@H](O)/C=C/[C@H]1[C@H](O)CC(=O)[C@@H]1C/C=C\CCCC(=O)O	inactive	inactive	inactive	inactive	–	–	inactive	inactive	–	–	–	–	inactive	inactive	inactive	–	–	inactive	–	–
CCCOC(=O)c1c(Cl)c(Cl)c(Cl)c(Cl)c1C(=O)OCCC	inactive	54.5 µM (active)	61.1 µM (active)	61.1 µM (active)	–	–	inactive	inactive	–	–	–	inactive	–	inactive	–	inactive	–	–	–	–
CCCCCC	inactive	inactive	inactive	inactive	–	inactive	inactive	inactive	–	–	–	inactive	inactive	inactive	inactive	inactive	–	–	–	–
